For this test, the system named is Plasmodium falciparum NF54 stage V gametocytes. As to the kind of experiment: viability index relative to DMSO control (fraction); higher = less gametocyte killing. Particulars: 2.5 µM, incubation time: 72 h. In short, it runs like this: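 P. falciparum NF54 stage V gametocytes (serum-free medium, 0.75% gametocytemia, 1.25% hematocrit) were exposed to compound at 2.5 µM for 72 hr at 37°C under low oxygen, then stained with MitoTracker Red CMXRos and saponin for one to two hours. Red particles of 20–70 µm2 in one field per well were counted, and the viability index is that count scaled to the plate mean of solvent-only wells.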

Setting [1] is: library set: Broad Institute DOS.

Our source for the viability index values is the supplement of paper PMC4723716.

± gives the uncertainty stated by the source. Whole data set: some 9,900 compounds, median “viability index relative to DMSO control” near 1, cut for the lowest 2% near 0.85. This is one part of a sample in which the lowest values are shown more often than they occur.

`C[C@@H]1CN([C@@H](C)CO)C(=O)c2cc(NC(=O)Cn3cnnn3)ccc2O[C@H]1CN(C)Cc1ccc(C(=O)Nc2ccccc2N)cc1` came in with a viability index under setting [1] of 1.002 ± 0.0028. Regarding `O=C(NC[C@@H]1[C@H](c2ccccc2)[C@@H](CO)N1C(=O)C1CCC1)NC1CCCC1`, the viability index under setting [1] was 0.976 ± 0.12. Turning to `O=C(C1CCOCC1)N1CC(=O)N2[C@H](C1)[C@@H](c1ccc(C#CCc3ccccc3)cc1)[C@@H]2CO`, the viability index under setting [1] is 1.06 ± 0.041. Regarding `O=C(Nc1cc(F)ccc1F)N1CCCCN2[C@H](C1)[C@H](c1ccc(C3=CCCCC3)cc1)[C@@H]2CO`, the viability index under setting [1] is 1.04 ± 0.075. With `Cc1ccc(S(=O)(=O)N(C)C[C@@H]2OCc3ccccc3-c3c(n(C)c4ccccc34)C(=O)N([C@@H](C)CO)C[C@@H]2C)cc1`, the viability index (library set: Broad Institute Blood Stage) worked out at 0.728 ± 0.062. The molecule `N#Cc1ccc(-c2ccc([C@H]3[C@@H](CO)N4C(=O)CNC[C@@H]34)cc2)cc1` returned a viability index under setting [1] of 0.965 ± 0.1. `C[C@@H]1CN([C@@H](C)CO)C(=O)c2c(c3ccccc3n2C)-c2ccccc2CO[C@H]1CN(C)C(=O)Nc1ccccc1C(F)(F)F` yielded a viability index under setting [1] of 0.805 ± 0.084. Under setting [1], `CCc1nc(N2[C@@H](C#N)[C@@H](c3ccccc3-c3ccccc3C)[C@@H]2CO)sc1C` displayed a viability index of 1.08 ± 0.12. Same read-out and setting: for `N#Cc1ccc(-c2ccc3c(c2)[C@H]2[C@H](CCN2C(=O)C2CCCCC2)[C@H](CO)N3)cc1` the value was 1.11 ± 0.057; for `OC[C@@H]1[C@@H](c2ccc(-c3cccnc3)cc2)[C@@H]2CN(Cc3ccccn3)CCCCN12`, 0.737 ± 0.12; for `CN1C(=O)c2cc(NC(=O)c3cnccn3)ccc2OC[C@@H]2O[C@H](CC(=O)N[C@@H]3CCN(Cc4ccccc4)C3)CC[C@H]21`, 1.05 ± 0.031. On the same count and under the same terms, then `O=C(c1ccc2c(c1)OCO2)N1C[C@@H]2N[C@H](C1)[C@@H]2c1ccc(-c2cncnc2)cc1`, with 1.08 ± 0.035. On the same count and under the same terms, for `CC(C)NC(=O)Nc1cccc2c1O[C@H](CN(C)C(=O)Nc1ccccc1)[C@H](C)CN([C@@H](C)CO)C2=O` the value was 0.692 ± 0.19; for `COc1cccc(S(=O)(=O)N(C)C[C@@H]2OCc3ccccc3-c3c(n(C)c4ccccc34)C(=O)N([C@H](C)CO)C[C@@H]2C)c1`, 0.826 ± 0.058; for `COc1ccc2c3c([nH]c2c1)[C@H](CO)N(C[C@]31CCN(Cc2ccncc2)CC1)C(=O)CC1CC1`, 0.934 ± 0.098. Molecule `C[C@H](CO)N1C[C@H](C)[C@@H](CN(C)Cc2ccccc2)Oc2c(NC(=O)Cc3cn(C)c4ccccc34)cccc2C1=O` registered a viability index under setting [1] of 0.744 ± 0.038. In turn, `CC(C)NC(=O)Nc1cccc2c1O[C@@H](CN(C)C(=O)Nc1ccccc1)[C@@H](C)CN([C@H](C)CO)C2=O` showed a viability index under setting [1] of 1.1 ± 0.11.

Regarding `C[C@@H]1CN([C@H](C)CO)C(=O)c2ccccc2-c2ccccc2CO[C@H]1CN(C)C(=O)Nc1cccc(Cl)c1Cl`, the viability index under setting [1] was determined as 0.863 ± 0.045. On the same count and under the same terms, then `COc1cccc(C#Cc2ccc3c(c2)O[C@@H](CN(C)C(=O)CN2CCOCC2)[C@@H](C)CN([C@H](C)CO)S3(=O)=O)c1`, with 0.966 ± 0.13; and `O=C(C1CCCCC1)N1C[C@@H]2N[C@H](C1)[C@H]2c1ccc(-c2ccccc2F)cc1`, with 1.08 ± 0.092; and `COCC(=O)N1CC[C@@]2(CC1)CN(Cc1ccccc1Cl)[C@H](CO)c1[nH]c3cc(OC)ccc3c21`, with 1.023 ± 0.0089. Same read-out and setting: then `COc1cccc(S(=O)(=O)N(C)C[C@H]2OCc3ccccc3-c3c(n(C)c4ccccc34)C(=O)N([C@H](C)CO)C[C@H]2C)c1`, with 0.952 ± 0.034; and `O=C(Nc1cccc(F)c1)N1CCCCN2[C@@H](CO)[C@@H](c3ccc(C#Cc4cccnc4)cc3)[C@@H]2C1`, with 0.979 ± 0.089; and `CO[C@H]1CN(C)C(=O)c2cc(NC(=O)C3CCCCC3)ccc2OC[C@H](C)N(Cc2cccnc2)C[C@H]1C`, with 1.037 ± 0.0049. On the same count and under the same terms, for `COC(=O)C[C@H]1CC[C@H]2[C@@H](COc3ccc(NS(=O)(=O)c4ccc(C)cc4)cc3C(=O)N2C)O1` the value was 1.114 ± 0.0014; for `Cc1noc(C)c1NC(=O)N1C[C@@H](O)COC[C@H]2O[C@@H](CC(=O)N[C@@H]3CCN(Cc4ccccc4)C3)CC[C@@H]21`, 0.994 ± 0.052; for `CCc1nc(N2[C@H](CO)[C@H](c3ccccc3-c3ccc(F)cc3)[C@@H]2C#N)sc1C`, 1.03 ± 0.12. As to `CCS(=O)(=O)N1CC[C@@]2(CC1)CN([C@@H](CO)c1[nH]c3cc(OC)ccc3c21)S(=O)(=O)c1ccc(C)cc1`, the viability index under setting [1] was determined as 0.934 ± 0.052. Still for that read-out and setting: then `COc1cccc(S(=O)(=O)N2CCCCN3[C@@H](CO)[C@@H](c4ccc(C#CCC(C)C)cc4)[C@@H]3C2)c1`, with 0.393 ± 0.021; and `CC(C)CC#Cc1ccc([C@@H]2[C@H](CO)N3CCCCN(C(=O)Nc4ccccc4)C[C@@H]23)cc1`, with 0.877 ± 0.053. Still for that read-out and setting: for `Cc1ccc(S(=O)(=O)N(C)C[C@@H]2Oc3cc(C#CC4CCCC4)ccc3S(=O)(=O)N([C@H](C)CO)C[C@@H]2C)cc1` the value was 0.943 ± 0.17. Same read-out and setting: then `Cc1ccccc1-c1ccc([C@@H]2[C@H](CO)N3CCCCN(S(=O)(=O)Cc4ccccc4)C[C@@H]23)cc1`, with 0.74 ± 0.039.

`CC(=O)N1[C@H](CO)[C@@H](c2ccccc2)C12CN(S(=O)(=O)c1ccccc1)C2` yielded a viability index under setting [1] of 1.11 ± 0.03. Still for that read-out and setting: then `CC(C)[C@H]1C(=O)N[C@H](c2cccc(Cl)c2)C/C=C/C[C@H](C)Oc2ccccc2C(=O)N1C.CC(C)[C@H]1C(=O)N[C@H](c2cccc(Cl)c2)C/C=C\C[C@H](C)Oc2ccccc2C(=O)N1C`, with 0.9865 ± 0.0032.
